Screening results deposited in PubChem BioAssay by The Scripps Research Institute Molecular Screening Center.
Sampled rows, rich in hits. Any-hit rate of the full collection: about 4.8%.
DAX1 inh-1: NR0B1 (DAX1) inhibition | 0.99% of 340,000 active | P51843 | inhibition, % at 6.75 µM | HEK293 Gal4-DAX1 luciferase reporter, luminescence;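 active means inhibition above the mean over all tested compounds plus 3 SD, cut at about 4.2% in these data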;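 further: inhibition shows as a rise in luminescence from relieved DAX1 repression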
Target sequence (P51843 207-470 limits assumed): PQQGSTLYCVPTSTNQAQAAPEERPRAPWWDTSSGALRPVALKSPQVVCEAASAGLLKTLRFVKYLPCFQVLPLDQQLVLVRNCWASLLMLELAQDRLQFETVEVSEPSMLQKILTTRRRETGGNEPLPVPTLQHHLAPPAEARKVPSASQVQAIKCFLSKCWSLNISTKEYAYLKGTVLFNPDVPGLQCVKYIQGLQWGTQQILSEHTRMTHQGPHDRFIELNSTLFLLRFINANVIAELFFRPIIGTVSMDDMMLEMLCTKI
SMARCA2 act: activators of SMARCA2 function | MG213 cells, MMTV-luciferase reporter, dexamethasone, overnight | 1% of 370,000 active | activation, % at 9.1 µM | AID 652017; in the data active means activation above about 7.8%
hgDAF-12 ag: hgDAF-12 agonism, primary luciferase screen; activation, % at 6.8 µM; 1.8% of 370,000 active; HEK293 GAL4-hgDAF12 UAS-luciferase reporter, agonist luminescence; normalized to butyrate control;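 active means activation above a cutoff set at the mean of all screened compounds plus 3 SD, cut at about 10% in these data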
ssDAF-12 act: S. stercoralis DAF-12 activation, primary screen; HEK293 ssDAF-12/GRIP1 lit1-tk-luc reporter, luminescence; % of 3 µM dafachronic acid response; AID 652126; 1% of 370,000 active; activation, % at 6.8 µM;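 active means activation above the mean over all tested compounds plus 3 SD, cut at about 0.9% in these data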
DAX1 inh-2: blocks DAX1 repression of SF-1 activated StAR promoter; HEK293T StAR-luciferase reporter, SF-1/DAX-1 repression relief; inhibition, % at 6.8 µM; 1.1% of 370,000 active; AID 652010;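 active means inhibition above the mean over all tested compounds plus 3 SD, cut at about 3.6% in these data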;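 further: higher inhibition means more luminescence from relief of DAX-1 repression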
hcDAF-12 act: activates DAF-12 receptor from parasite H. contortus; HEK293 hcDAF-12 lit1-tk-luc reporter, luminescence; 0% DMSO, 100% Δ7-dafachronic acid; activation, % at 6.8 µM; 1.4% of 370,000 active;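 active means activation above the mean of all tested compounds plus 3 SD, cut at about 5.5% in these data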
SMARCA2 conf: SMARCA2 activation, confirmation screen; MG213 cells, MMTV-luciferase with dexamethasone, luminescence, overnight; MG213 cells expressing E1A, Rb sequestered; DMSO wells 0%, reference activator 100%; 30% of 3,500 active; shares compounds with SMARCA2 act; activation, % at 9.1 µM; AID 652260;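 active means activation above its plate's cutoff, the mean activation of tested wells plus 3 SD, cut at about 7.9% in these data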
GAL4-VP16 Luc: counter-screen for SMARCA2 activators: GAL4-VP16 luciferase reporter activation; shares compounds with SMARCA2 act; HEK293 GAL4-VP16 pG5luc reporter, luciferase luminescence; scaled: DMSO wells 0%, SAHA wells 100%; activation, % at 9.1 µM; 41% of 3,500 active;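 active means activation above the solvent-only control well mean plus 3 SD, averaged across control plates, cut at about 5.2% in these data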
Of the large screens only hits and unclear results are named; the others gave an inactive call (follow-up assays come after a bar, where shown).

C/C(=N\NC(=S)NCc1ccccc1)c1ccc(Cl)s1	none
COc1ccc(C(=O)Nc2cc(C(=O)NCCc3ccccc3)ccc2Cl)cc1	none
O=C(COc1cccnc1[N+](=O)[O-])N1CCC(Cc2ccccc2)CC1	none
CCOC(=O)C[n+]1c(C)csc1C	SMARCA2 act 8.6 | SMARCA2 conf inactive | GAL4-VP16 Luc inactive
CN(C)C(CNC(=O)c1ccc([N+](=O)[O-])cc1Cl)c1ccco1 (configuration not stated)	none
c1ccc(CN2CCC(Nc3nc(-c4cccnc4)nc4ccccc34)CC2)cc1	SMARCA2 act 8.5 | SMARCA2 conf 19.1 | GAL4-VP16 Luc inactive
Cc1ccc(Nc2nnc(-c3ccccc3N)o2)cc1C	DAX1 inh-1 6.5, SMARCA2 act 12, hgDAF-12 ag 11 | SMARCA2 conf inactive | GAL4-VP16 Luc 8.5
CC(C)(C)N(Cc1cn(Cc2ccccc2)nn1)S(=O)(=O)c1ccc(N2CCCC2)cc1Br	none (no result: DAX1 inh-1)
COc1cccc(C(=O)Nc2ccc(F)c(F)c2F)c1	SMARCA2 act 9.0 | SMARCA2 conf inactive | GAL4-VP16 Luc 7.9
CSc1ccc(/C=N/NC(=O)c2cc(O)cc(O)c2)cc1	SMARCA2 act 9.3 | SMARCA2 conf 9.4 | GAL4-VP16 Luc 5.4
COCCN1Cc2cc(C(=O)OC)c3c(c2C1=O)c1cc(F)ccc1n3C(=O)c1ccccc1	none (no result: DAX1 inh-1)
Cc1cccc(NC(=S)NC(=O)c2ccc(-c3ccccc3)cc2)n1	SMARCA2 act 10.8 | SMARCA2 conf 10.2 | GAL4-VP16 Luc 6.7
CCCC(=O)OC12CCCN(C1)/C(=C/c1ccccc1)C2 (configuration not stated)	none (no result: DAX1 inh-1)
CCOc1ccc(N2C(=O)CC(N3CCN(c4ccc([N+](=O)[O-])cc4)CC3)C2=O)cc1 (configuration not stated)	none
CC1(C(=O)NCCN2CCOCC2)C=CC2(CCCCC2)N1C(=O)c1ccccc1 (configuration not stated)	SMARCA2 act 8.7 | SMARCA2 conf inactive | GAL4-VP16 Luc inactive
Cc1ccnc2nc(C(=O)Nc3nc4ccccc4s3)nn12	SMARCA2 act 10.9, hgDAF-12 ag 12.5, ssDAF-12 act 1.0, DAX1 inh-2 4.3, hcDAF-12 act 6.3 | SMARCA2 conf inactive | GAL4-VP16 Luc 11.2
C=CCOC(=O)C1=C(C)N=c2sc(=C3C(=O)N(CC(=O)O)c4ccccc43)c(=O)n2C1c1ccc(OC)cc1 (configuration not stated)	none (no result: DAX1 inh-1)
NC(=O)[C@@H]1CCCN1C(=O)[C@@H](Cc1ccccc1)NC(=O)[C@H]1O[C@@H](n2ccc(=O)[nH]c2=O)[C@H](O)[C@@H]1O	none (no result: DAX1 inh-1)
COc1ccc(C2=Nn3c(nnc3-c3ccccc3F)SC2)cc1OC1CCOC1 (configuration not stated)	none
O=C(Nc1cccc(F)c1)OCCN1CCCC12CCC(c1ccccc1)CC2 (configuration not stated)	none (no result: DAX1 inh-1, SMARCA2 act, DAX1 inh-2)
COc1cc(OC)c(-c2nn3c(C4CCCCC4)nnc3s2)cc1OC	SMARCA2 act 8.3 | SMARCA2 conf inactive | GAL4-VP16 Luc inactive
Nc1ccc(O)c2c(=O)cc(-c3ccccc3Cl)oc12	SMARCA2 act 8.1 | SMARCA2 conf inactive | GAL4-VP16 Luc 11.4
CC(C)N(Cc1cn(Cc2ccccc2)nn1)S(=O)(=O)c1ccc(F)cc1Br	SMARCA2 act 8.7 (no result: DAX1 inh-1) | SMARCA2 conf inactive | GAL4-VP16 Luc inactive
CCC(=O)Nc1ccc(NC(=O)Cc2ccccc2)cn1	SMARCA2 act 8.7 | SMARCA2 conf inactive | GAL4-VP16 Luc inactive
Nc1ncnc(Sc2ncccn2)c1[N+](=O)[O-]	SMARCA2 act 18 | SMARCA2 conf inactive | GAL4-VP16 Luc inactive
Clc1ccc(Nc2nc(C3CC3)cs2)cc1	SMARCA2 act 8.2 | SMARCA2 conf inactive | GAL4-VP16 Luc 7.1
Cc1ccc(S(=O)(=O)Nc2ccc(-c3cn4ccc(C)cc4n3)cc2)cc1	none
C[C@H](O)[C@@H]1CN2CCc3c([nH]c4c(-c5ccc6c(c5)OCO6)cccc34)[C@@H]2C[C@@H]1N(C)C(=O)c1ccccc1F	none (no result: DAX1 inh-1)
Cc1c(C(=O)N2CCCC2)c(S(=O)(=O)Nc2ccccc2)c(C)n1C	SMARCA2 act 13.9 | SMARCA2 conf inactive | GAL4-VP16 Luc inactive
